Reference: the supplement of paper PMC10849652
Targets with a hit are over-represented here; the source holds about 8,800 in all. About 0.5% of all pairs of compound and target were hits. Unmarked numbers belong to inactive results.

How the values were obtained:
Test in all cases: log2 fold change, soluble protein after heating vs DMSO (PISA); higher = thermal stabilisation; K562 lysate, 10 uM; active = over 0.2 and 3.5 SD of the protein, either way, in both replicates (recomputed)
[1] = compound: CCCS(=O)(=O)Nc1ccc(F)c(C(=O)c2c[nH]c3ncc(-c4ccc(Cl)cc4)cc23)c1F [vemurafenib]
How it was run: (§1)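 The values are log-two fold changes in thermal stability compared with solvent controls and come from duplicates. They were obtained by TMTpro 16plex LC-MS/MS, with channel sums equalised, on the supernatant after 21,000xg for 90 min. That supernatant came from crude K562 extract at 1 mg/mL protein treated with 10 μM compound for 30 min, heated for 3 min across 48°C-58°C, pooled and brought to 0.5% NP-40 at 4°C.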

[2] = compound: CCCS(=O)(=O)Nc1ccc(F)c(C(=O)c2c[nH]c3ncc(Cl)cc23)c1F
How it was run: as §1

[3] = compound: CCN(CCCOc1ccc2c(Nc3cc(CC(=O)Nc4cccc(F)c4)[nH]n3)ncnc2c1)CCOP(=O)(O)O [barasertib]
How it was run: as §1

[4] = compound: CC[C@@H]1C(=O)N(C)c2cnc(Nc3ccc(C(=O)NC4CCN(C)CC4)cc3OC)nc2N1C1CCCC1
How it was run: as §1

[5] = compound: CC[C@@H]1C(=O)N(C)c2cnc(Nc3ccc(C(=O)N[C@H]4CC[C@H](N5CCN(CC6CC6)CC5)CC4)cc3OC)nc2N1C(C)C [volasertib]
How it was run: as §1

[6] = compound: CCn1c(C(=O)N(C2CC2)C2CC2)cc2c3c(ncn3C)c(Nc3cc(C)n(C)n3)nc21
How it was run: as §1

[7] = compound: CCn1cc(-c2ccnc3[nH]c(-c4cccc(CN(C)C)c4)cc23)c(-c2ccc(NC(=O)N(C)C)cc2)n1
How it was run: as §1

[8] = compound: CN1CCC(CNc2ccc3ncc(-c4cccc(OC(F)(F)F)c4)n3n2)CC1
How it was run: as §1

[9] = compound: CN1CCN(CCOc2cc(OC3CCOCC3)c3c(Nc4c(Cl)ccc5c4OCO5)ncnc3c2)CC1 [saracatinib]
How it was run: as §1

[10] = compound: CN1CCN(c2nc(C3=C(c4c[nH]c5ccccc45)C(=O)NC3=O)c3ccccc3n2)CC1 [sotrastaurin]
How it was run: as §1

[11] = compound: CN1CC[C@H](c2c(O)cc(O)c3c(=O)cc(-c4ccccc4Cl)oc23)[C@H](O)C1 [alvocidib]
How it was run: as §1

[12] = compound: CN1CCc2c(c3ccccc3n2Cc2ccc(C(=O)NO)cc2)C1 [Tubastatin A]
How it was run: as §1

[13] = compound: CNC(=O)C1=CC=CC=C1NC2=NC(=NC=C2Cl)NC3=C(C=C(C=C3)N4CCOCC4)OC
How it was run: as §1

[14] = compound: CNC(=O)c1ccc(Nc2ncc(C(F)(F)F)c(NCc3nccnc3N(C)S(C)(=O)=O)n2)cc1 [defactinib]
How it was run: as §1

[15] = compound: CNc1nc(-c2ccc3c(N)n[nH]c3c2)cc(N2C[C@@H](C(=O)NC3CCCCC3)CC[C@H]2C)n1
How it was run: as §1

[16] = compound: COC(=O)N[C@@H](C)CNc1nccc(-c2cn(C(C)C)nc2-c2cc(Cl)cc(NS(C)(=O)=O)c2F)n1 [encorafenib]
How it was run: as §1

[17] = compound: COC(=O)[C@H](CCSC)NC(=O)C1=C(C=C(C=C1)NC[C@H](CS)N)C2=CC=CC=C2
How it was run: as §1

[18] = compound: COc1cc(Nc2ncc3c(n2)-c2ccc(Cl)cc2C(c2c(F)cccc2OC)=NC3)ccc1C(=O)O [alisertib]
How it was run: as §1

[19] = compound: COc1cc2nc(-c3cc(F)ccc3O)nc(N[C@@H]3CNC[C@H]3C(C)(C)O)c2cc1OC
How it was run: as §1

[20] = compound: COc1cc2ncnc(Nc3ccc(F)c(Cl)c3)c2cc1OCCCN1CCOCC1 [gefitinib]
How it was run: as §1

Chain of UniProt P49356 (P49356 whole entry, looked up): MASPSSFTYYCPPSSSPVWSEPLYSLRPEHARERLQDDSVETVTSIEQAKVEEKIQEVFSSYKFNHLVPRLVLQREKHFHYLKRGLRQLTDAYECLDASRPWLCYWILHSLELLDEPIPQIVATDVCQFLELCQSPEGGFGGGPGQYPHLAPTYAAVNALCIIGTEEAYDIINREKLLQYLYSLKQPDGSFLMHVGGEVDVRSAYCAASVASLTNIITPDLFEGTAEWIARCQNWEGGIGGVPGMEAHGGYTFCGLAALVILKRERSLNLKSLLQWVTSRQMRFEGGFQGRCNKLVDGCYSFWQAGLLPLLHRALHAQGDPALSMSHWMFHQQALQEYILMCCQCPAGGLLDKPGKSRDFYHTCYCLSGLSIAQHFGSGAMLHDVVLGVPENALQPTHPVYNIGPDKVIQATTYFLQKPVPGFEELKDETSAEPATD
Chain of UniProt Q9Y5Q0 (Q9Y5Q0 whole entry, looked up): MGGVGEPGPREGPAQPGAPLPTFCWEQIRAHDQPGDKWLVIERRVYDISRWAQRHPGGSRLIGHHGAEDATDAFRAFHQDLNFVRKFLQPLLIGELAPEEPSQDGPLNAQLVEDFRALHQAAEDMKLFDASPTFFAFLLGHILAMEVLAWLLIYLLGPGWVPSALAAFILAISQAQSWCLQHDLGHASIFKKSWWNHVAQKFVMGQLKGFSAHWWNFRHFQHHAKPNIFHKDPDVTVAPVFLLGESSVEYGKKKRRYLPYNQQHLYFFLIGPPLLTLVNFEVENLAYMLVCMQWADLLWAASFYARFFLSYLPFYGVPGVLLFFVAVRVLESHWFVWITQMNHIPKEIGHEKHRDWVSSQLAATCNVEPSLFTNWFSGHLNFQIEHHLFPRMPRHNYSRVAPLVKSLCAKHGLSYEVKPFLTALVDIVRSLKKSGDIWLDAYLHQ
Chain of UniProt O14893 (O14893 whole entry, looked up): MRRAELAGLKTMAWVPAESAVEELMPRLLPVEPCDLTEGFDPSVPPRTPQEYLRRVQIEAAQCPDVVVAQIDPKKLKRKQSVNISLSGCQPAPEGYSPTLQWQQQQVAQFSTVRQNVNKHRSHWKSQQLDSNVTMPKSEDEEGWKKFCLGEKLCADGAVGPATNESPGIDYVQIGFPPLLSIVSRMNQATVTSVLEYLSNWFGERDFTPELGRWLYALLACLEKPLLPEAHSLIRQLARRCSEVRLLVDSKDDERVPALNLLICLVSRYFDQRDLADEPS
Chain of UniProt Q96G46 (Q96G46 whole entry, looked up): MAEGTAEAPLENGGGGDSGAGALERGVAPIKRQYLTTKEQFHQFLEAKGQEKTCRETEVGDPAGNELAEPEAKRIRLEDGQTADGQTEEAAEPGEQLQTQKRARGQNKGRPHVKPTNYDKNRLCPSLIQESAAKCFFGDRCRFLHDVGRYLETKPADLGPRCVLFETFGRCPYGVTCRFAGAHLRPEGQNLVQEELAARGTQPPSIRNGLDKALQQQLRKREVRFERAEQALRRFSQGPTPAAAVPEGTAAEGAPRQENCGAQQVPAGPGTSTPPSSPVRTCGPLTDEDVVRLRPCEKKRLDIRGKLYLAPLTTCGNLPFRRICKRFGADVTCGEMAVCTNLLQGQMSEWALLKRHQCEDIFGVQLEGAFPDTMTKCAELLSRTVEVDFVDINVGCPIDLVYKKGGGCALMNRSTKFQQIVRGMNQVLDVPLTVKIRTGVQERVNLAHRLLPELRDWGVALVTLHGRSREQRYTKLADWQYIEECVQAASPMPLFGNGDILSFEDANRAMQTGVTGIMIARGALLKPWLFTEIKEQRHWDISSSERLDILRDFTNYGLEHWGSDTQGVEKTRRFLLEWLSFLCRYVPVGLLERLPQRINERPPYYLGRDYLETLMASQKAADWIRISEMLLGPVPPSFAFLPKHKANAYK
Chain of UniProt O43427 (O43427 whole entry, looked up): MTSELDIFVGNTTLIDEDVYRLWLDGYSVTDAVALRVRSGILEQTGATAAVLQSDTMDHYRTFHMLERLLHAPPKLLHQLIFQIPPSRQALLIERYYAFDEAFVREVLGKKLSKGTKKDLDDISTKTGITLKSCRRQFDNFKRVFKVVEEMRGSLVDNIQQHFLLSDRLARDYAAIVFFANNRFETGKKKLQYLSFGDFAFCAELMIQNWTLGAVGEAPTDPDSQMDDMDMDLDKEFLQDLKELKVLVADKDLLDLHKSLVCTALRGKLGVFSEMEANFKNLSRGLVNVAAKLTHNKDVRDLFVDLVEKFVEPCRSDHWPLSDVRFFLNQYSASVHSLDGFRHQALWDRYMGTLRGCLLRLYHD
Chain of UniProt Q8N6R0 (Q8N6R0 whole entry, looked up): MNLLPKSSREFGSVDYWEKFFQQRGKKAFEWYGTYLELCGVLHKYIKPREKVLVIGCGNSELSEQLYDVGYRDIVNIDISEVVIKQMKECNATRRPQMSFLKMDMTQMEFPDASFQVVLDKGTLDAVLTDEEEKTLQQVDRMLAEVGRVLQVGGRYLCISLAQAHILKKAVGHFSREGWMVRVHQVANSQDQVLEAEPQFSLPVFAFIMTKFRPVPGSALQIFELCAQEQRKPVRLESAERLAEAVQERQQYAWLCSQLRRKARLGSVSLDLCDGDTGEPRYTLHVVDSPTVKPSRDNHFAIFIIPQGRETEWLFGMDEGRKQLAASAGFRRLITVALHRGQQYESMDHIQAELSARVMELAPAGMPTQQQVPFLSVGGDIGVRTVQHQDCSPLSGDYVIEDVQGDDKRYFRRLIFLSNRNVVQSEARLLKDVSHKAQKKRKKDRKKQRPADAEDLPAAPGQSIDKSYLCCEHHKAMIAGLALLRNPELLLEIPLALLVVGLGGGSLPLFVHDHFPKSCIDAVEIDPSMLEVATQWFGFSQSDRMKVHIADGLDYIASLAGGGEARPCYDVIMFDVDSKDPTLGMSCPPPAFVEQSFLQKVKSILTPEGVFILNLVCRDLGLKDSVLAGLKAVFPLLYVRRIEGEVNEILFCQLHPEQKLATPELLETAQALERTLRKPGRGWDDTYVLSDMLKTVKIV
Chain of UniProt O75071 (O75071 whole entry, looked up): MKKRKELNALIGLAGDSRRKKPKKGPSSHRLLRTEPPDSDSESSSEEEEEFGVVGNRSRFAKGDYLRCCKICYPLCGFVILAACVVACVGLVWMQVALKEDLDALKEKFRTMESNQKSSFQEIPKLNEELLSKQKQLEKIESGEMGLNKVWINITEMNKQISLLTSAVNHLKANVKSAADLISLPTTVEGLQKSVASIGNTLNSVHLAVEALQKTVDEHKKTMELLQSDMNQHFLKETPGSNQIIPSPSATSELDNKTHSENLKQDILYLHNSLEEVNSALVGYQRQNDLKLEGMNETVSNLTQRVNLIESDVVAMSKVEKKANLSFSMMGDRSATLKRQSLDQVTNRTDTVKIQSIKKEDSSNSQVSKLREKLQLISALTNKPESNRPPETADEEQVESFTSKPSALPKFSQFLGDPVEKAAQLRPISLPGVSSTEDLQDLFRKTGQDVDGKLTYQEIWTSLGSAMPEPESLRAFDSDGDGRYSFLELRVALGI
Chain of UniProt Q86YP4 (Q86YP4 whole entry, looked up): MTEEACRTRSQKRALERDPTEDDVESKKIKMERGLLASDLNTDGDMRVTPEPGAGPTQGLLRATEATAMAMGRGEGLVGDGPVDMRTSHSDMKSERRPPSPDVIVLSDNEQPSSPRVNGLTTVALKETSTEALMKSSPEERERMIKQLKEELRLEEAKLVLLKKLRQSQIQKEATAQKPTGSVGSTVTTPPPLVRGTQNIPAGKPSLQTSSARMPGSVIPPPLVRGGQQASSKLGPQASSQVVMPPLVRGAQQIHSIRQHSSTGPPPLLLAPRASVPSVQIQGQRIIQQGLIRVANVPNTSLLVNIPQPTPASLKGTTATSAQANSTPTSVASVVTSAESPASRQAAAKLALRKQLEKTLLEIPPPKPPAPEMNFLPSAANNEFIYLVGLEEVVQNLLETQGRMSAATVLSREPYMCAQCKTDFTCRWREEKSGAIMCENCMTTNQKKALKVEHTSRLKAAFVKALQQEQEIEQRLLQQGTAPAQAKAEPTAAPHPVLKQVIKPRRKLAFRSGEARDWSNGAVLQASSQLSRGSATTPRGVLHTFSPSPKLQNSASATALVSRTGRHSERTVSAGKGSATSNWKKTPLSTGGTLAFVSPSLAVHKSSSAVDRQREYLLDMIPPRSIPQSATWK
Chain of UniProt Q14318 (Q14318 whole entry, looked up): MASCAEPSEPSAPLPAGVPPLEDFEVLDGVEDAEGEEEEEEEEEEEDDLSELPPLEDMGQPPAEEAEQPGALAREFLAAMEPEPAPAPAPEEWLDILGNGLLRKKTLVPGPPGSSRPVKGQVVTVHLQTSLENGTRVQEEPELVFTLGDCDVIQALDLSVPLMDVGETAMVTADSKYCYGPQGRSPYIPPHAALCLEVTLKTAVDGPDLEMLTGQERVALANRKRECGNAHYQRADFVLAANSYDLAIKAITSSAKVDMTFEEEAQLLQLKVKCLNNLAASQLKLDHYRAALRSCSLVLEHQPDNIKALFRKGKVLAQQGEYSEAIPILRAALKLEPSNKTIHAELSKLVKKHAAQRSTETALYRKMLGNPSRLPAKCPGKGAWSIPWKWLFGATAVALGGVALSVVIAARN
Chain of UniProt P41567 (P41567 whole entry, looked up): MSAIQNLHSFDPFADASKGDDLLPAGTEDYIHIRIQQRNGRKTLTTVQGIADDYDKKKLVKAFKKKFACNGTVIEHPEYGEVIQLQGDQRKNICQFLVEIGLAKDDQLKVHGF
Chain of UniProt P02792 (P02792 whole entry, looked up): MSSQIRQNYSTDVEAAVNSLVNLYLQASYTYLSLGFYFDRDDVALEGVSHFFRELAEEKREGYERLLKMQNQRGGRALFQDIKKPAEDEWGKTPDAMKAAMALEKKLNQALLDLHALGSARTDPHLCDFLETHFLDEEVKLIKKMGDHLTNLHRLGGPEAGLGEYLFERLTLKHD
Chain of UniProt Q6P4F2 (Q6P4F2 whole entry, looked up): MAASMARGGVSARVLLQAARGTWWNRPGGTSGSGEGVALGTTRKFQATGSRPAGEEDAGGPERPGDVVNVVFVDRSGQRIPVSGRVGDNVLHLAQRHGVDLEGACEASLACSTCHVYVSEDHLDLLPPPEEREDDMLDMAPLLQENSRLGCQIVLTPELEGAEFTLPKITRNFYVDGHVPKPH

| Target | log2 fold change [1] | log2 fold change [2] | log2 fold change [3] | log2 fold change [4] | log2 fold change [5] | log2 fold change [6] | log2 fold change [7] | log2 fold change [8] | log2 fold change [9] | log2 fold change [10] | log2 fold change [11] | log2 fold change [12] | log2 fold change [13] | log2 fold change [14] | log2 fold change [15] | log2 fold change [16] | log2 fold change [17] | log2 fold change [18] | log2 fold change [19] | log2 fold change [20] |
| --- | --- | --- | --- | --- | --- | --- | --- | --- | --- | --- | --- | --- | --- | --- | --- | --- | --- | --- | --- | --- |
| FADS3 (UniProt Q9Y5Q0) | 0.066 | 0.149 | 0 | 0.119 | -0.103 | 0.023 | -0.957 (active) | 0.343 | 0.152 | -0.057 | -0.051 | 0.1 | -0.047 | 0.198 | -0.08 | 0.097 | 0.096 | 0 | 0 | 0.063 |
| GEMIN4 (UniProt P57678) | 0.036 | 0.025 | 0.041 | -0.037 | -0.053 | 0.023 | -0.168 | -0.091 | 0.091 | 0.041 | 0.017 | -0.196 | 0.078 | -0.014 | -0.072 | 0.022 | 0.013 | -0.006 | -0.005 | 0.016 |
| GEMIN2 (UniProt O14893) | 0.061 | -0.017 | 0.052 | 0.033 | 0.009 | 0.011 | -0.052 | 0.029 | 0.025 | -0.045 | 0.034 | -0.053 | 0.001 | -0.006 | 0.013 | 0.095 | -0.009 | -0.017 | 0.009 | -0.1 |
| EEF1AKNMT (UniProt Q8N6R0) | -0.007 | 0.041 | 0.008 | -0.08 | -0.026 | 0.053 | -0.026 | -0.031 | -0.017 | 0.008 | 0.009 | -0.102 | 0.051 | -0.012 | -0.015 | 0.005 | 0.076 | -0.02 | 0.027 | -0.031 |
| DUS3L (UniProt Q96G46) | -0.055 | 0.004 | -0.038 | -0.025 | 0.005 | -0.043 | 0.246 (active) | -0.048 | 0.021 | 0.033 | 0.076 | -0.065 | -0.012 | -0.023 | 0.001 | 0.091 | -0.024 | -0.02 | 0.036 | -0.005 |
| FKBP8 isoform 2 (UniProt Q14318) | -0.037 | -0.01 | 0.366 | -0.045 | 0.005 | -0.029 | 0.033 | -0.084 | -0.022 | 0.006 | 0.004 | -0.123 | 0.02 | 0.024 | -0.018 | 0.009 | 0.112 | 0.027 | 0.001 | 0.01 |
| EIF2AK1 (UniProt Q9BQI3) | -0.004 | -0.05 | 0.019 | -0.016 | -0.287 (active) | -0.002 | -0.001 | -0.037 | -0.019 | 0 | 0.044 | -0.044 | 0.068 | -0.021 | -0.028 | -0.004 | 0.041 | -0.004 | 0.122 | 0.101 |
| EIF1 (UniProt P41567) | 0.013 | -0.014 | -0.053 | 0.053 | 0.023 | -0.05 | 0.009 | 0.084 | -0.02 | -0.042 | -0.033 | 0.084 | -0.039 | -0.013 | -0.02 | -0.017 | -0.032 | -0.006 | 0.005 | -0.247 (active) |
| FDX2 (UniProt Q6P4F2) | 0.022 | -0.011 | 0.166 | 0.069 | 0.038 | -0.047 | -0.264 | -0.003 | -0.122 | -0.027 | -0.016 | 0.093 | -0.001 | -0.017 | -0.478 | -0.33 | -0.313 | 0.07 | -0.021 | -0.041 |
| GATAD2A isoform 3 (UniProt Q86YP4) | -0.014 | 0.019 | 0.008 | 0.012 | -0.014 | -0.004 | -0.058 | 0.022 | 0.022 | -0.002 | -0.028 | -0.045 | 0.015 | 0 | 0.025 | 0.005 | 0.072 | 0.006 | 0.01 | -0.023 |
| FNTB (UniProt P49356) | 0.055 | -0.009 | -0.036 | 0.285 (active) | 0.005 | 0.037 | -0.036 | 0.016 | 0.016 | 0.042 | -0.003 | 0.048 | -0.019 | 0.026 | -0.056 | -0.046 | 0.131 | -0.034 | -0.007 | -0.031 |
| EPB41, A0A2R8Y6D0 | -0.019 | -0.004 | 0.043 | -0.108 | 0.006 | -0.24 | -0.047 | 0.594 (active) | -0.082 | 0.044 | -0.015 | -0.033 | 0.114 | 0.098 | -0.178 | 0.029 | 0.052 | 0.165 | -0.014 | 0.407 |
| EFCAB14 (UniProt O75071) | 0.022 | 0.001 | -0.01 | 0.039 | 0.008 | -0.042 | -0.058 | 0.047 | 0.023 | 0.005 | -0.056 | 0.077 | 0.01 | -0.007 | -0.058 | 0.038 | -0.086 | 0.063 | 0.012 | -0.131 |
| FTL (UniProt P02792) | -0.063 | 0.047 | -0.005 | 0.03 | 0.06 | -0.327 | -0.041 | 0.092 | 0.058 | 0.036 | 0.013 | 0.187 | -0.04 | 0.15 | -0.097 | 0.145 | -0.076 | 0.067 | 0.007 | -0.024 |
| FIBP (UniProt O43427) | -0.011 | 0.041 | 0.105 | -0.236 (active) | -0.013 | -0.001 | -0.028 | -0.021 | 0.039 | 0.008 | 0.03 | 0.003 | 0.05 | 0.1 | -0.079 | 0.036 | 0.094 | 0.012 | 0.002 | -0.005 |
| ERLIN1 (UniProt O75477) | 0.01 | 0.013 | 0.008 | -0.037 | -0.029 | 0.033 | 1.01 | -0.059 | 0.041 | -0.023 | 0.006 | -0.058 | -0.001 | -0.024 | -0.066 | 0.086 | -0.216 (active) | -0.007 | -0.028 | 0.035 |
